We go through 73 compounds from PubChem BioAssay AID488969 (Vanderbilt High Throughput Screening Facility, 2010).

Over roughly 110,000 compounds, “z-score” has its median near -0.1; the highest 2% begin near 2. The sample holds the highest values, similar compounds and a random draw of the others, so the mix is not that of the screen. Activity calls are given as the source filed them.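 Rule for the calls: active = z-score in the third read window above 3 or below -3; inactive = the rest.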

Chain of Metabotropic glutamate receptor 8 (Rattus norvegicus) (P70579 whole entry, looked up): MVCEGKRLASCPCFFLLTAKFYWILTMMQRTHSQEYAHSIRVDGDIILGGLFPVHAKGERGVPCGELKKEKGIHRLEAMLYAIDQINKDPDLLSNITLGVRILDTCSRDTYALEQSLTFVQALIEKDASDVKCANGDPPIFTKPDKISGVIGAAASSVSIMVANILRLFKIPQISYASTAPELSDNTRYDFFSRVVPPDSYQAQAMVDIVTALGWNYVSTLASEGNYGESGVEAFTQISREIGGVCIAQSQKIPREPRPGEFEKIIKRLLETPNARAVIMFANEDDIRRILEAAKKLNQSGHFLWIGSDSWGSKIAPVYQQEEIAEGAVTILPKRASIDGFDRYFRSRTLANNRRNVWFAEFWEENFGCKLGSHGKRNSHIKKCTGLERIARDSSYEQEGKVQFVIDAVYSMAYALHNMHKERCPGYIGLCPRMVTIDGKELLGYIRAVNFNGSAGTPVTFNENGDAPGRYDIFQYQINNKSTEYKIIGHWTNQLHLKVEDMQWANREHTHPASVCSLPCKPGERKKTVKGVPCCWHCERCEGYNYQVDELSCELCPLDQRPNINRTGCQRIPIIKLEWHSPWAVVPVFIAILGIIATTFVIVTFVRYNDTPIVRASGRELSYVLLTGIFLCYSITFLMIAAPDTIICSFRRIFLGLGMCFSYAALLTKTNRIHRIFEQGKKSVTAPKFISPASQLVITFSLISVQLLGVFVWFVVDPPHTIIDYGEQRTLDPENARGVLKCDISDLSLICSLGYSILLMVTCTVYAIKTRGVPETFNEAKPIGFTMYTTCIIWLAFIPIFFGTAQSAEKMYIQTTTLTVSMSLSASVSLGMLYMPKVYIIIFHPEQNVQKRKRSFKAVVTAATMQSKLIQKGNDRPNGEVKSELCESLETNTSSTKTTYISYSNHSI

The experiment has as its target Metabotropic glutamate receptor 8 (Rattus norvegicus) (UniProt P70579). Kind of experiment: rat mGluR8 modulators via GIRK flux, primary screen, cell-based, thallium flux, HTS (AID 488969). The following applies: HEK293 rat mGluR8, GIRK (G protein-gated inwardly rectifying potassium channel) thallium flux, FluoZin2; at 10 µM; stronger effect = higher value; submaximal glutamate (EC20) added with thallium.
For the compound `CCC(Cc1ccccc1)NC(=O)C1CCC(CNc2c(N3CCCC3)c(=O)c2=O)CC1` (stereo not drawn), the z-score was 0.312.

On to `Cc1ccc(CN2CCNC(=O)C2CC(=O)O)cc1` (stereo not drawn), for which the z-score worked out at -0.134.

With `CN(C)c1ccnc2sc3c(NCC(O)CO)ncnc3c12` (stereo not drawn), the z-score was -0.106.

Regarding `CCC(=O)NC(=S)Nc1ccc(NC(=O)COc2ccc(Cl)cc2Cl)cc1`, the z-score amounted to -0.124.

Take `COc1ccc(C)cc1NC(=O)NCCC1=CCCCC1`: the z-score was 10.6 (active).

The compound `O=S1(=O)C=C(SCc2ccccc2)Nc2ccccc21` had a z-score of -0.11.

Consider `Nc1nc(SCc2ccccc2)[nH]c(=O)c1-c1ccccc1`, for which the z-score turned out to be -0.741.

With `O=S(=O)(c1ccccc1)c1nc(-c2ccccc2)oc1N1CCCCC1`, the z-score was -0.0433.

For `CC(C)(C)N1CC2(c3ccccc3)CN(C(C)(C)C)CC(c3ccccc3)(C1)C2=O`, the z-score is 1.19.

Compound `O=C(Nc1cc(C(F)(F)F)ccc1N1CCOCC1)c1cn2ccccc2n1` came in with a z-score of -0.314.

`COc1cccc2cc(C(=O)N3CCN(c4ncccn4)CC3)c(=O)oc12`: the z-score amounted to -0.344.

With `C=CCOC(=O)Nc1c(C(=O)OC)[nH]c2ccc(Cl)cc12`, the z-score came out at -0.103.

On to `COc1c(Cl)cc(Cl)cc1C(=O)Nc1ccc(NC(=O)c2cccs2)cc1`, for which the z-score is 0.021.

For `CCN(CC)c1nc2ccccc2c(N)c1-c1ccccc1`, the z-score was 0.0637.

`COC(=O)c1sccc1NC(=O)CSc1ccccc1NS(=O)(=O)c1ccc(Cl)cc1`: the z-score was 3.6 (active).

Take `COc1cccc(N/C=C(\C#N)c2ccc(OCCCF)cc2)c1`: the z-score is 0.135.

`Cc1nc2ccc(F)cc2cc1C(=O)NCc1ccco1` registered a z-score of -0.0284.

For the compound `CCCCc1ccc(-c2csc(/C(C#N)=C/c3ccco3)n2)cc1`, the z-score was found to be -0.275.

In turn, `COc1ccccc1-n1nnnc1SCC(=O)NC1CCCC1` showed a z-score of -0.293.

Regarding `Cc1conc1NC(c1cccs1)c1ccc2cccnc2c1O` (stereo not drawn), the z-score was 3.41 (active).

`COc1ccc(OCc2nc(N)nc(Nc3ccc(C)cc3)n2)cc1` displayed a z-score of 0.32.

On to `O=S(=O)(NCC1CCCO1)c1ccc(S(=O)(=O)N2CCc3ccccc3C2)cc1` (stereo not drawn), for which the z-score is 0.1.

For `COC(=O)Cc1c(C)nc2nc(-c3ccco3)[nH]n2c1=O`, the z-score turned out to be 2.68.

As for `Cc1cc(-c2n[nH]c(=S)n2CC(C)C)cs1`, the z-score was -0.405.

The compound `COc1ccc(S(=O)(=O)NC(C(C)C)C(C)C)cc1OC` yielded a z-score of 0.101.

As for `Cc1cc(C)c2c(c1)/C(=N/NS(=O)(=O)c1ccccc1)CCC2`, the z-score is -1.09.

`Cc1cccc(-c2nc(=S)c3c(n2Cc2ccco2)CCCC3)c1` came in with a z-score of 0.581.

In turn, `CC1CCc2c(C(=O)Nc3nccs3)csc2C1` (stereo not drawn) gave a z-score of -0.208.

Take `CS(=O)(=O)N(CC(N)=O)c1ccc2c(c1)OCO2`: the z-score was -0.00195.

Turning to `O=C(O)c1cc([N+](=O)[O-])ccc1N1CCCCC1`, the z-score is -0.123.

For the compound `O=C(Nc1nnc(-c2ccccn2)o1)c1cccc(Br)c1`, the z-score came out at 0.334.

Turning to `Cc1ccc(S(=O)(=O)N2CCC(C(=O)NC3CCCCCC3)CC2)cc1`, the z-score is -0.0732.

In turn, `O=C(NCCO)c1scc2c1OCCO2` returned a z-score of 0.107.

On to `C=CCN(CC=C)C(=S)NC(=O)c1ccc(-c2ccccc2)cc1`, for which the z-score is 11.4 (active).

`CC(OC(=O)CCc1nc2ccccc2c(=O)[nH]1)C(=O)NC1CCCC1` (stereo not drawn): the z-score is -0.356.

On to `CC(=O)N(/N=C1\Sc2ccccc2C1=O)c1ccc(C)cc1C`, for which the z-score was determined as -0.638.

For `Cc1ccc(S(=O)(=O)N2CCOCC2)cc1NC(=O)COC(=O)CSc1ccc(Br)cc1C`, the z-score was -0.132.

For `O=C(NC(=S)Nc1ccccc1N1CCCCC1)c1ccco1`, the z-score is 5.87 (active).

In turn, `Cc1ccc(/C=C/C(=O)N2CCN(c3cccc(C(F)(F)F)c3)CC2)cc1` gave a z-score of -0.0624.

The compound `O=C(NCCCc1ccccc1)Nc1cccc(Cl)c1` registered a z-score of 2.01.

In the case of `O=C(Cn1cc(C(=O)c2cccs2)c2ccccc21)NC1CCCCC1`, the z-score was -2.37.

As for `CCN(CC)c1nc2nonc2nc1N(CC)CC`, the z-score came out at 2.53.

On to `Cc1oncc1C(=S)Nc1ccccc1`, for which the z-score was 12.4 (active).

In the case of `COc1cccc(OC)c1NC(=O)CN1CCC(NC(=O)c2cccc(F)c2)CC1`, the z-score is -0.0108.

Consider `Cc1csc(NC(=O)CSc2nnc(CCNC(=O)c3ccc(Cl)c(Cl)c3)n2C)n1`, for which the z-score worked out at -0.837.

Take `Cc1cccc(Nc2n[nH]c(C)c2[N+](=O)[O-])c1`: the z-score came out at 0.073.

As for `CCOC(=O)c1c(NC(=O)C2C3CCC(O3)C2C(=O)O)sc(C)c1-c1ccc(C)cc1` (stereo not drawn), the z-score was -0.26.

`CCOC(=O)c1c(NC(=S)Nc2ccccc2)sc2c1CCN(CCc1ccccc1)C2` had a z-score of 0.012.

The compound `O=C(CCNC(=O)Cn1ccc2ccccc2c1=O)NCCN1CCN(c2cccc(Cl)c2)CC1` had a z-score of -0.463.

`Cc1ccc(-c2noc(CCC(=O)NCCN3CCOCC3)n2)cc1` showed a z-score of -0.472.

As for `O=C(O)c1ccc(-c2nc(-c3ccccc3)c(-c3ccccc3)[nH]2)cc1`, the z-score turned out to be -1.56.

In turn, `Cc1ccc(-n2[nH]c(C)c(C=Nc3ccc4[nH]c(=O)[nH]c4c3)c2=O)cc1` had a z-score of -0.443.

In turn, `COc1cc(SC#N)ccc1N=Cc1c(C)[nH]n(-c2ccc(C)cc2)c1=O` returned a z-score of 0.469.

In turn, `Cc1ccc(C(=O)NC(=S)NNS(=O)(=O)c2ccc(C)cc2)cc1` returned a z-score of 0.234.

On to `CCS(=O)(=O)c1nc2ccccc2n1CC(=O)N1CCCCC1`, for which the z-score was determined as 0.849.

As to `COc1ccc(C2CC(c3ccc(Cl)cc3)n3nc(N)nc3N2)cc1` (stereo not drawn), the z-score was 2.61.

Take `CN(C)C(=O)COc1ccc2ccc(=O)oc2c1`: the z-score was -0.168.

For the compound `O=C(N/N=C/C=C/c1ccccc1)c1ccccc1Br`, the z-score was found to be -0.846.

In turn, `CCc1cc(C(c2ccc(OC)c(OC)c2)N2CCOCC2)c(NC(=O)c2ccccc2)s1` (stereo not drawn) yielded a z-score of -0.47.

Take `CC1=C/C(=N\OS(=O)(=O)c2ccccc2)C=CC1=O`: the z-score is 3.

Take `Cc1ccc(C2CC2c2n[nH]c(=S)n2-c2ccc(C)cc2)cc1` (stereo not drawn): the z-score stood at 2.34.

`Cc1noc(C)c1C(=O)N1CCN(C(=O)c2sc3cc(Cl)ccc3c2Cl)CC1` came in with a z-score of -0.676.

In turn, `O=C(Cn1c(=O)n(-c2ccccc2)c(=O)c2sccc21)N1CCCC1` came in with a z-score of -0.24.

`CCCSc1nnc(-c2c[nH]c3ccccc23)n1C`: the z-score is 0.341.

In the case of `O=C(Cn1cc([N+](=O)[O-])cn1)N1CCc2ccccc21`, the z-score was 0.0712.

`CN(c1cccc(NC(=O)c2ccccc2N(C)S(=O)(=O)c2ccccc2)c1)S(C)(=O)=O` registered a z-score of -0.199.

For the compound `O=C(NC(=S)Nc1ccc(S(=O)(=O)NC2CCCCC2)cc1)c1cccs1`, the z-score is 0.16.

`CCN(CC(=O)c1c(N)n(C)c(=O)n(C)c1=O)c1cccc2ccccc12` had a z-score of 2.55.

As to `CCc1ccc(C(=O)CSC2=C(C#N)C(c3ccco3)C(C(C)=O)=C(C)N2)cc1` (stereo not drawn), the z-score is -0.295.

The compound `COCCCNC(=O)Cn1ncc2ccsc2c1=O` came in with a z-score of -0.327.

In the case of `CCOc1ccc(Nc2ncnc(N)n2)cc1`, the z-score was 4.23 (active).

Regarding `O=C(c1cnn2c(C(F)(F)F)cc(-c3ccc4c(c3)OCO4)nc12)N1CCCC1`, the z-score is -0.369.

On to `O=c1c2cc(F)ccc2[nH]c(=S)n1CCCN1CCOCC1`, for which the z-score is 3.11 (active).
